Several values for one entry are separate records, joined by “and”; a condition that tells them apart may be missing. Equal entries are not always repeated. Results filed as inconclusive are left out. Activity calls are given as the source filed them. Unless noted, calls follow the shape of the dose curve; as a rule, active = well fitted curve in the direction sought with a large enough effect; inconclusive = small, poorly fitted or top-dose-only effect, or another doubt; inactive = no such curve, though single readings can be large; an effect the other way counts as inactive or inconclusive.
Tests used:
[1] = qHTS for compounds that reverse cellular toxicity of Amyloid beta (A-beta) peptide in yeast: LOPAC Validation Assay (AID 720559);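 also: plate controls were DMSO for no effect and equimolar ferric chloride plus clioquinol rescue for full effect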
Method in brief: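 Yeast cells expressing toxic A-beta were combined with pinned compounds in growth medium and incubated 48 hr at 30 C. Growth was read as absorbance at 600 nm and normalized to DMSO and to an equimolar FeCl3/clioquinol positive control.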

[2] = qHTS for Activators of Parkin Expression: LOPAC Validation Assay (NLuc Reporter) (AID 720572)
Method in brief: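 NLuc signal, read 10 min after reagent and following a prior FLuc read, is normalized to DMSO (0) and positive controls (100%). Cells: neuronal Parkin-promoter coincidence reporter line; compounds tested 7-point, 24 h, 37 C, 5% CO2.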

[3] = qHTS for Activators of Parkin Expression: LOPAC Validation Assay (FLuc Reporter) (AID 720573)
Method in brief: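 Neuronal cell line stably carrying FLuc/NLuc coincidence reporter under Parkin promoter; cells plated 24 h, then compounds added in 7-point dose response for 24 h at 37 C. FLuc luminescence read; normalized to DMSO and positive control (100%).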

[4] = qHTS assay for small molecule agonists of the antioxidant response element (ARE) signaling pathway measured by Nrf2-dependant transcriptional activity (AID 720636; active = well fitted curve in the direction sought with a large enough effect in the repeat runs; an effect the other way counts as inactive or inconclusive; also: % of control where 0% means no effect)
Method in brief: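 ARE-luc HepG2 cells carrying an Nrf2-responsive luciferase reporter, in medium with 1% dialyzed FBS, exposed to compound for 16 hr at 37 C, 5% CO2. Luminescence read 30 min after ONE-Glo addition.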

[5] = qHTS assay for small molecule antagonists of the retinoid-related orphan receptor gamma (ROR-gamma) signaling pathway - cell viability counter screen (AID 720652; active = well fitted curve in the direction sought with a large enough effect in the repeat runs; an effect the other way counts as inactive or inconclusive;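 also: compound exposure lasted 16 hr before ATP read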; also: potency is read from the fitted curve at half-maximal effect)
Method in brief: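 ATP-based viability readout in the ROR-gamma reporter CHO cells after 16 hr compound exposure under doxycycline induction.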

[6] = qHTS assay for small molecule agonists of the antioxidant response element (ARE) signaling pathway measured by Nrf2-dependant transcriptional activity - cell viability counter screen (AID 720653; active = well fitted curve in the direction sought with a large enough effect in the repeat runs; an effect the other way counts as inactive or inconclusive; also: % is scaled to controls: 0 for no effect and ±100 for the full control effect); conditions: ARE-bla HepG2 viability, CellTiter-Glo ATP luminescence, 16 h; max response: hits give low values
Method in brief: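 ARE-bla HepG2 cells treated with compounds for 16 h at 37C; this counter screen measures viability as intracellular ATP by CellTiter-Glo luminescence after 30 min at room temperature.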

[7] = target: T1, Hexokinase-4 (Homo sapiens) + Glucokinase regulatory protein (Homo sapiens) (UniProt P35557+Q14397); assay: qHTS assay for inhibitors of recombinant human GCK-GKRP interaction: Diaphorase-coupled assay (AID 743205)
Method in brief: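 GST-GCK (10 nM) with FLAG-GKRP (10 nM), 5 mM glucose and 0.4 mM ATP in pH 7.6 Hepes; compounds preincubated 20 min with substrate. G6PDH/diaphorase coupling converts resazurin to resorufin, read kinetically (ex 525/em 590 nm) for 30 min.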

[8] = target: T1, Hexokinase-4 (Homo sapiens) + Glucokinase regulatory protein (Homo sapiens); assay: qHTS assay for inhibitors of recombinant human GCK-GKRP interaction: ADP-Glo assay (AID 743206);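 also: plate controls were DMSO plus enzyme for no effect and no enzyme for full effect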
Method in brief: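 Pin-transferred compounds meet a 15 nM GST-GCK/15 nM FLAG-GKRP/2 uM S6P mix (dispense concentrations). ATP is then added to 0.4 mM final with 5 mM glucose, and the reaction runs 60 min at room temperature. ADP is quantified luminescently.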

[9] = target: Arylsulfatase A (Homo sapiens) (UniProt P15289); assay: qHTS screen for enhancers of Arylsulfatase A (ASA1): LOPAC Validation Assay (AID 720538)
Method in brief: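 SV40-transformed skin fibroblasts from an MLD patient (ASA-I179S) were treated with compounds for 48h at 37 degree C, then lysed with 0.5mM pNCS final substrate for 14h at room temperature; NaOH stop, fluorescence read (Ex=525 nm; Em=598 nm).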

T1 sequence (P35557 whole entry, looked up): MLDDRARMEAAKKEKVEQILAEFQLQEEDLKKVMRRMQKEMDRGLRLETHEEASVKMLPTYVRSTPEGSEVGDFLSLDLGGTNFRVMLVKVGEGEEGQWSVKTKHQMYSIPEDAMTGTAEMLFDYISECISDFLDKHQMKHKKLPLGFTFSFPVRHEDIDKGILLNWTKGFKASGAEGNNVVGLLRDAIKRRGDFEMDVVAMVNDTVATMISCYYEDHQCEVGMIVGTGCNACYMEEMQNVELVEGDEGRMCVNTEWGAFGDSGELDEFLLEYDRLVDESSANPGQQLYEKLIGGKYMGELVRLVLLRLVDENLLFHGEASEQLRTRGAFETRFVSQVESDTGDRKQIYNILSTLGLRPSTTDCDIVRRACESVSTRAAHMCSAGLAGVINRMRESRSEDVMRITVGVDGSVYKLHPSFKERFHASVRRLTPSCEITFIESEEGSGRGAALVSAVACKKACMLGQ
T1 sequence (Q14397 whole entry, looked up): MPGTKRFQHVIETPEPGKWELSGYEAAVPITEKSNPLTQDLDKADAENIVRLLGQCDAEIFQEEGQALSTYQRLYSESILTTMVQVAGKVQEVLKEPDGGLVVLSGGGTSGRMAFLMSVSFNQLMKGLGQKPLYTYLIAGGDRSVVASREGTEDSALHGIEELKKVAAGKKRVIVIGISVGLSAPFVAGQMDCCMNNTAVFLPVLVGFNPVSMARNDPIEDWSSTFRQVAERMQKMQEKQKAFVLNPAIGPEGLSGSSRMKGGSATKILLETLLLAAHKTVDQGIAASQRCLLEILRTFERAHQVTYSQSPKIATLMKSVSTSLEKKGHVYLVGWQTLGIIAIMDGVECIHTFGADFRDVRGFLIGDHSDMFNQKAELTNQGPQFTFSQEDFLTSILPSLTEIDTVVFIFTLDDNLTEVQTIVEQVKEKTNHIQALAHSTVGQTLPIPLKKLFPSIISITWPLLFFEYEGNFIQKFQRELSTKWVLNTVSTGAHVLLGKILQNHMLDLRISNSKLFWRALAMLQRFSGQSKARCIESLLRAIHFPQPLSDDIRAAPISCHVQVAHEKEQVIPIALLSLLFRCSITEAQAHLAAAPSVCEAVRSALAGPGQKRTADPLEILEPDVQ
Sequence of Arylsulfatase A (Homo sapiens) (P15289 whole entry, looked up): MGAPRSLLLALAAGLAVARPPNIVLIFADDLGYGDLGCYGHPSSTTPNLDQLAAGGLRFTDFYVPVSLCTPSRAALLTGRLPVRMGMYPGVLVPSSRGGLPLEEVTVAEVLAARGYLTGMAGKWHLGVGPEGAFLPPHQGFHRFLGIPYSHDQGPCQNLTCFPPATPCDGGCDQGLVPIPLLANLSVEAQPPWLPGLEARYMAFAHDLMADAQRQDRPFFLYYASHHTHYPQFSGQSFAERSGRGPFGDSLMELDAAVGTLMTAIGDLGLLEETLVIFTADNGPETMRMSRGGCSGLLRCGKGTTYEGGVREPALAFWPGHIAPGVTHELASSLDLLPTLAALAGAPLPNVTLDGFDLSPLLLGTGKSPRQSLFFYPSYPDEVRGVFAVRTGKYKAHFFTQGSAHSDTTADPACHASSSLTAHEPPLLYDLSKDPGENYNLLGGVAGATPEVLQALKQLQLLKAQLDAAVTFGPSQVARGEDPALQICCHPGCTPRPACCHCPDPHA

Cn1c(=O)c2[nH]cnc2n(C)c1=O
inactive: outcome [1] | outcome [2] | Potency [3] | outcome [4] | Potency [5] | max response [6] 0.323% | Potency [7] | Potency [8]

CC#C[C@]1(O)CC[C@H]2[C@@H]3CCC4=CC(=O)CCC4=C3[C@@H](c3ccc(N(C)C)cc3)C[C@@]21C
inactive: outcome [1] | outcome [2] | Potency [3] | outcome [4] | max response [6] -29.2% | Potency [7] | Potency [8]

O=C(C1CCCCC1)N1CC(=O)N2CCc3ccccc3C2C1 (centres undefined)
inactive: outcome [1]

CN(C)C(=O)C(CCN1CCC(O)(c2ccc(Cl)cc2)CC1)(c1ccccc1)c1ccccc1
inactive: outcome [1] | outcome [2] | Potency [3]

CC(C)NCC(O)c1ccc(O)c(O)c1 (centres undefined)
inactive: outcome [1] | outcome [2] | Potency [3] | outcome [4] | Potency [5] | max response [6] 0.482% and -3.43% | Potency [7] | Potency [8]

O=C(Nc1ccc([N+](=O)[O-])cc1Cl)c1cc(Cl)ccc1O
inactive: Potency [9] | outcome [4] | Potency [7] | Potency [8]

CC(C)C(=O)Nc1ccc([N+](=O)[O-])c(C(F)(F)F)c1
inactive: outcome [1] | outcome [2] | Potency [3] | outcome [4] | Potency [5] | max response [6] -4.94% and -9.28% | Potency [7] | Potency [8]

Clc1ccc(C(c2ccccc2Cl)C(Cl)Cl)cc1 (centres undefined)
inactive: outcome [1] | outcome [2] | Potency [3] | outcome [4] | max response [6] -18.3% and -6.45% | Potency [7] | Potency [8]
active: Potency [5] 59.6 µM

CC(C)(Oc1ccc(C2CC2(Cl)Cl)cc1)C(=O)O (centres undefined)
inactive: outcome [1] | outcome [2] | Potency [3] | outcome [4] | max response [6] 10.6% | Potency [7] | Potency [8]

COC(=O)Nc1nc2ccc(C(=O)c3cccs3)cc2[nH]1
inactive: outcome [1] | outcome [2] | Potency [3] | Potency [7] | Potency [8]

CN(C)CCOC(c1ccccc1)c1ccccc1
inactive: outcome [1] | outcome [2] | Potency [3] | outcome [4] | max response [6] -12% | Potency [7] | Potency [8]

CC(CCc1ccc(O)cc1)NCCc1ccc(O)c(O)c1 (centres undefined)
inactive: Potency [9] | outcome [1] | outcome [2] | Potency [3] | Potency [7] | Potency [8]

N[C@@H](Cc1c[nH]c2ccc(O)cc12)C(=O)O
inactive: outcome [1] | outcome [2] | Potency [3] | outcome [4] | max response [6] -3.27% | Potency [7] | Potency [8]

NC(=O)NO
inactive: Potency [9] | outcome [1] | outcome [2] | Potency [3] | Potency [7] | Potency [8]

COc1cc2nc(N3CCN(C(=O)c4ccco4)CC3)nc(N)c2cc1OC
inactive: outcome [1] | outcome [2] | Potency [3] | Potency [7] | Potency [8]

COc1cc2c(c(OC)c1OC)-c1ccc(OC)c(=O)cc1[C@@H](NC(C)=O)CC2
inactive: outcome [1] | outcome [2] | Potency [3] | outcome [4] | Potency [5] | max response [6] -19.8% and 13.5% and -10.8% | Potency [7] | Potency [8]

CC(C(=O)O)c1cccc(C(=O)c2ccccc2)c1 (centres undefined)
inactive: outcome [1] | outcome [2] | Potency [3]

CCC1(c2ccccc2)C(=O)NCNC1=O
inactive: outcome [1] | outcome [2] | Potency [3] | outcome [4] | Potency [5] | max response [6] 3.8% and 3.23% | Potency [7] | Potency [8]

COc1nc(C)nc(Cl)c1NC1=NCCN1
inactive: outcome [1] | outcome [2] | Potency [3] | Potency [7] | Potency [8]

CN1CCC(=C2c3ccccc3C=Cc3ccccc32)CC1
inactive: outcome [1] | outcome [2] | Potency [3] | Potency [7] | Potency [8]

OCCN1CCN(CCCN2c3ccccc3Sc3ccc(C(F)(F)F)cc32)CC1
inactive: outcome [1] | outcome [2] | Potency [3] | Potency [7] | Potency [8]

CN1CCC(=C2c3ccccc3CC(=O)c3sccc32)CC1
inactive: outcome [1] | outcome [2] | Potency [3] | Potency [7] | Potency [8]

CC1COc2c(N3CCN(C)CC3)c(F)cc3c(=O)c(C(=O)O)cn1c23 (centres undefined)
inactive: outcome [1] | outcome [2] | Potency [3] | Potency [7] | Potency [8]

COc1ccccc1N1CCN(CC(O)COc2cccc3ccccc23)CC1 (centres undefined)
inactive: outcome [1] | outcome [2] | Potency [3] | Potency [7] | Potency [8]

CCOC(=O)Nc1ccc(NCc2ccc(F)cc2)nc1N
inactive: outcome [1] | outcome [2] | Potency [3] | Potency [8]

NC12CC3CC(CC(C3)C1)C2
inactive: outcome [1] | outcome [2] | Potency [3] | Potency [7] | Potency [8]

Clc1ccccc1C(c1ccccc1)(c1ccccc1)n1ccnc1
inactive: outcome [1] | outcome [2] | Potency [3] | Potency [7] | Potency [8]

Cc1cc(C(C)(C)C)c(O)c(C)c1CC1=NCCN1
inactive: outcome [1] | outcome [2] | Potency [3] | Potency [7] | Potency [8]

COc1ccc(C2CNC(=O)C2)cc1OC1CCCC1 (centres undefined)
inactive: outcome [1] | outcome [2] | Potency [3] | Potency [7] | Potency [8]

Fc1ccc([C@@H]2CCNC[C@H]2COc2ccc3c(c2)OCO3)cc1
inactive: outcome [1] | outcome [2] | Potency [3] | Potency [7] | Potency [8]

CCOC(=O)c1ncn2c1CN(C)C(=O)c1cc(F)ccc1-2
inactive: outcome [1] | outcome [2] | Potency [3] | Potency [7] | Potency [8]

CN1C2CCC1CC(OC(=O)C(CO)c1ccccc1)C2 (centres undefined)
inactive: outcome [1] | outcome [2] | Potency [3] | Potency [7] | Potency [8]

CS(=O)(=O)Nc1ccc([N+](=O)[O-])cc1Oc1ccccc1
inactive: outcome [1] | outcome [2] | Potency [3] | Potency [7] | Potency [8]

Clc1ccc2nsnc2c1NC1=NCCN1
inactive: outcome [1] | outcome [2] | Potency [3] | Potency [7] | Potency [8]

CN(C)c1nc(N(C)C)nc(N(C)C)n1
inactive: outcome [1] | outcome [2] | Potency [3] | Potency [7] | Potency [8]

CCN1CCCC1CNC(=O)c1cc(S(=O)(=O)CC)c(N)cc1OC (centres undefined)
inactive: outcome [1] | outcome [2] | Potency [3] | Potency [7] | Potency [8]

COc1ccccc1OCCNCC(O)COc1cccc2[nH]c3ccccc3c12 (centres undefined)
inactive: outcome [1] | outcome [2] | Potency [3] | Potency [7] | Potency [8]

CC(C)NCC(O)COc1ccc(CCOCC2CC2)cc1 (centres undefined)
inactive: outcome [1] | outcome [2] | Potency [3] | Potency [7] | Potency [8]

COc1ccccc1OCC(O)CN1CCN(CC(=O)Nc2c(C)cccc2C)CC1 (centres undefined)
inactive: outcome [1] | outcome [2] | Potency [3] | Potency [7] | Potency [8]

Nc1nnc(-c2cccc(Cl)c2Cl)c(N)n1
inactive: outcome [1] | outcome [2] | Potency [3] | Potency [7] | Potency [8]

COc1ccc2c(c1)c(CC(=O)O)c(C)n2C(=O)c1ccc(Cl)cc1
inactive: outcome [1] | Potency [3] | outcome [4] | Potency [5] | max response [6] 1.73% and -1.81% | Potency [7] | Potency [8]

CC(COc1ccccc1)N(CCCl)Cc1ccccc1 (centres undefined)
inactive: outcome [4] | Potency [7] | Potency [8]

CCCCc1oc2ccccc2c1C(=O)c1cc(I)c(OCCN(CC)CC)c(I)c1
inactive: outcome [1] | outcome [2] | Potency [3] | Potency [7] | Potency [8]

CCc1cccc2c3c([nH]c12)C(CC)(CC(=O)O)OCC3 (centres undefined)
inactive: outcome [1] | outcome [2] | Potency [3] | Potency [7] | Potency [8]

CN1C(C(=O)Nc2ccccn2)=C(O)c2ccccc2S1(=O)=O
inactive: outcome [1] | Potency [3] | Potency [7] | Potency [8]

CCC1(C)CC(=O)NC1=O (centres undefined)
inactive: outcome [1] | outcome [2] | Potency [3] | Potency [7] | Potency [8]

O=c1[nH]cc(F)c(=O)[nH]1
inactive: outcome [2] | Potency [3] | outcome [4] | Potency [5] | max response [6] -3.42% | Potency [7] | Potency [8]

O=C1Cc2cc(CCN3CCN(c4nsc5ccccc45)CC3)c(Cl)cc2N1
inactive: outcome [1] | outcome [2] | Potency [3] | Potency [7] | Potency [8]

CC[N+](CC)(CC)CCOc1cccc(OCC[N+](CC)(CC)CC)c1OCC[N+](CC)(CC)CC
inactive: outcome [1] | outcome [2] | Potency [3] | Potency [7] | Potency [8]

Clc1ccc2c(c1)C(N1CCNCC1)=Nc1ccccc1O2
inactive: outcome [1] | outcome [2] | Potency [3] | Potency [7] | Potency [8]

O=C(c1ccc(F)cc1)C1CCN(CCn2c(=O)[nH]c3ccccc3c2=O)CC1
inactive: outcome [1] | outcome [2] | Potency [3] | Potency [7] | Potency [8]

— PubChem BioAssay (NCATS)
